SENP8 block-1: SENP8 (human) protease inhibition; Q96LD8; recombinant SENP8, Nedd8 substrate fluorescence; inhibition, % at 20 µM; actives 0.64% (n = 360,000); in the data active = inhibition mostly above about 40%, no sharp cut-off; inactive = mostly below about 27%
SENP8 block-2: blocks the human protease SENP8. purified SENP8, Z-RLRGG-aminoluciferin cleavage, luminescence. actives 1.2% (n = 330,000). inhibition, % at 10 µM; in the data active = inhibition above about 50%
EBI2 block: blocks human EBI2 receptor beta-arrestin signaling | P32249 | EBI2 beta-arrestin recruitment, luminescence, 7a,25-OHC stimulated | inhibition, % at 5 µM | actives 0.81% (n = 360,000); in the data active = inhibition above about 38%;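 also: enzyme fragment complementation signal reports receptor beta-arrestin coupling in cells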
SENP6 block: blocks the human protease SENP6; Q9GZR1; Recombinant SENP6 catalytic domain, aminoluciferin luminescence; inhibition, % at 10 µM; actives 1.8% (n = 330,000);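 active = inhibition above about 50% at the single tested dose, limit read from the data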
AHR activator: activators of human aryl hydrocarbon receptor. P35869. AHR-responsive luciferase reporter cells, luminescence. activation, % at 5 µM. actives 2.5% (n = 320,000). AID 2796; in the data active = activation above about 47%
Target sequence (P35869 whole entry, looked up): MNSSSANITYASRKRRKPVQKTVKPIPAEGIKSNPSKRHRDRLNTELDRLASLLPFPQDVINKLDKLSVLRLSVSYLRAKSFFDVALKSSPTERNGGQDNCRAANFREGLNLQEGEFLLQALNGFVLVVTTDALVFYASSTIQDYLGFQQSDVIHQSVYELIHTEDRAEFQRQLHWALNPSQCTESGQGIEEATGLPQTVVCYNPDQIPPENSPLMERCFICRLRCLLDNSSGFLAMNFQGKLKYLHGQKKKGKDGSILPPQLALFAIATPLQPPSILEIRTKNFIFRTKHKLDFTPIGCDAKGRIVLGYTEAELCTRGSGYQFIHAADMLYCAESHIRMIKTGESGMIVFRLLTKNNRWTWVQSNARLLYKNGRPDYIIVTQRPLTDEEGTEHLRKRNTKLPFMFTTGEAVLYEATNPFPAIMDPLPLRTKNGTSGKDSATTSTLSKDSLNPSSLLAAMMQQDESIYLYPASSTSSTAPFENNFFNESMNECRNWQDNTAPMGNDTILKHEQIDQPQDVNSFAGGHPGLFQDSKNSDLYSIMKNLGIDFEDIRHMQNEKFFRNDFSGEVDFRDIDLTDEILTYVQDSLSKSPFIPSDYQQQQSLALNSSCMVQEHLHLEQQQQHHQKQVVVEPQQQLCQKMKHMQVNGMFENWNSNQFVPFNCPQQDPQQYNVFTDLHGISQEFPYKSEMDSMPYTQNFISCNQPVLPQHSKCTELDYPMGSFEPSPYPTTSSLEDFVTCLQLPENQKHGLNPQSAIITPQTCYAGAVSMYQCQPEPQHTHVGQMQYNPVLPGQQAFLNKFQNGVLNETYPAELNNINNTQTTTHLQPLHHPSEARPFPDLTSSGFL
SENP7 inh: SENP7 protease inhibition; actives 1.5% (n = 330,000); inhibition, % at 5 µM; Q9BQF6; recombinant SENP7, Z-RLRGG-aminoluciferin luminescence, 40 min;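 active = inhibition above about 50% at the single test dose, limit read from the data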
SENP8 conf: human SENP8 inhibition, confirmed; shares compounds with SENP7 inh; actives 40% (n = 6,200); inhibition, % at 12.5 µM; AID 488912; Recombinant SENP8, Z-RLRGG-aminoluciferin luminescence, 60 min;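 active = mean inhibition across replicates above about 50%, limit read from the data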
SENP6 confirm: human SENP6 inhibition, confirmed. recombinant SENP6, Z-RLRGG-aminoluciferin luminescence. actives 58% (n = 6,200). inhibition, % at 12.5 µM. shares compounds with SENP7 inh. AID 488915
SENP7 conf: human SENP7 inhibition, confirmed; shares compounds with SENP7 inh; recombinant SENP7, Z-RLRGG-aminoluciferin luminescence, 40 min; inhibition, % at 12.5 µM; actives 69% (n = 6,200); AID 488917
Casp3 SENP sel: selectivity test for SENP inhibitors: human caspase-3 inhibition. shares compounds with SENP7 inh. purified caspase-3, Z-DEVD-aminoluciferin luminescence, 60 min. inhibition, % at 12.5 µM. actives 60% (n = 6,200). AID 488918;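 active = mean inhibition above about 50%, limit read from the data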
Luc interf: luminescence interference (SENP counter-screen). shares compounds with SENP7 inh. Pre-incubated SENP8/Z-RLRGG-aminoluciferin, luciferase luminescence interference. inhibition, % at 12.5 µM. actives 39% (n = 6,200);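 active = mean inhibition above about 50% when retested at one dose, limit read from the data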
Large screens that a line does not name were inactive (follow-up assays come after a bar, where shown). Sampled rows, rich in hits. Any-hit rate of the full collection: about 5%.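 The calls were made as follows, unless noted: active = mean inhibition above about 50% in the one-dose retest (limit read from the data); inactive = the rest.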

CC1=NN(c2nc(-c3ccc(C)cc3)cs2)C(=O)C1N=Nc1cccc(C)c1 (stereo unspecified)	SENP6 block 69 | SENP8 conf inactive | SENP6 confirm inactive | SENP7 conf inactive | Casp3 SENP sel inactive | Luc interf 52
COc1ccc(-c2cc(=Nc3ccc(C(=O)O)cc3)c3cc(C)ccc3o2)cc1	SENP8 block-2 79, SENP6 block 66, SENP7 inh 89 | SENP8 conf inactive | SENP6 confirm 81 | SENP7 conf 93 | Casp3 SENP sel 84 | Luc interf 64
O=C(Nc1nc2ccc(F)cc2s1)c1ccccn1	SENP8 block-2 95.1, SENP6 block 95.1, SENP7 inh 99.5 (no result: SENP8 block-1, EBI2 block) | SENP8 conf 92.4 | SENP6 confirm 98.3 | SENP7 conf 101.8 | Casp3 SENP sel 96.4 | Luc interf inactive
O/N=C(/CCc1ccccc1)c1ccc2c(c1)OCCO2	SENP7 inh 52.3 | SENP8 conf 69.6 | SENP6 confirm 68.8 | SENP7 conf 87.6 | Casp3 SENP sel inactive | Luc interf 72.2
O=C(CCN1CCCC1Cc1ccccc1)c1ccc2c(c1)OCCO2 (stereo unspecified)	none
Cc1cc(NC(=O)c2ccccc2)sc1C	SENP8 block-2 89.8, SENP6 block 94.2, SENP7 inh 94.0 | SENP8 conf inactive | SENP6 confirm 96.3 | SENP7 conf 102.7 | Casp3 SENP sel 96.3 | Luc interf 95.2
CC(=O)N=c1sc2ccccc2n1C	none
COc1ccc(-n2nc(C(=O)NCC(=O)Nc3cccc(Cl)c3)c3ccccc3c2=O)cc1	none
O=C(Nc1cccc(Oc2ccccc2)c1)C1Cc2c(-c3ccc4c(c3)OCO4)ccnc2O1 (stereo unspecified)	none (no result: SENP8 block-2, SENP6 block, AHR activator, SENP7 inh)
c1ccc(-c2noc(-c3ccco3)n2)nc1	SENP6 block 74, SENP7 inh 73 | SENP8 conf 65 | SENP6 confirm 68 | SENP7 conf 92 | Casp3 SENP sel 92 | Luc interf 70
COc1ccc(O)c(/C=N/N2CCCCC2)c1	SENP8 block-2 77.0, SENP6 block 80.0, SENP7 inh 83.4 | SENP8 conf 77.6 | SENP6 confirm 80.5 | SENP7 conf 96.0 | Casp3 SENP sel 87.7 | Luc interf 69.2
Cc1cc(-c2nc3ccccc3s2)ccc1N	none (no result: SENP8 block-2, SENP6 block, AHR activator, SENP7 inh)
O=C(O)c1cccc(NC(=O)c2cccc(S(=O)(=O)N3CCCCC3)c2)c1	SENP8 block-2 64, SENP6 block 77, SENP7 inh 78 | SENP8 conf 79 | SENP6 confirm 77 | SENP7 conf 94 | Casp3 SENP sel inactive | Luc interf 66
COc1cccc(NC(=O)Nc2ccccc2SC)c1	SENP8 block-2 51 | SENP8 conf 78 | SENP6 confirm 72 | SENP7 conf 91 | Casp3 SENP sel 71 | Luc interf 72
O=C(Nc1cccc2cccnc12)c1cccc2ccccc12	none
CCCc1ccc(OCc2ccccc2)c2c(=O)cc(C(=O)OCC)oc12	none
CCc1ccc2oc(-c3ccc(OC)cc3)cc(=Nc3c(C)n(C)n(-c4ccccc4)c3=O)c2c1	SENP8 block-2 84, SENP6 block 97, AHR activator 57, SENP7 inh 99 | SENP8 conf inactive | SENP6 confirm inactive | SENP7 conf inactive | Casp3 SENP sel inactive | Luc interf inactive
O=C(c1ccc(Br)o1)N1CCN(c2ccccn2)CC1	none
CCOC(=O)N1CCC(NC(=O)c2cc3c(-c4ccc(Cl)cc4)nn(C)c3s2)CC1	none
O=C(/C=C/c1ccccc1)c1ccc2c(c1)OCCCCO2	SENP6 block 88.5, SENP7 inh 68.0 | SENP8 conf 72.0 | SENP6 confirm 59.0 | SENP7 conf inactive | Casp3 SENP sel inactive | Luc interf 75.8
Cc1oc(-c2ccc3c(c2)OCCO3)cc1C(=O)O	SENP8 block-2 97, SENP6 block 99, SENP7 inh 98 | SENP8 conf 98 | SENP6 confirm 101 | SENP7 conf 104 | Casp3 SENP sel 99 | Luc interf 99
C/C(=N/Nc1ccccc1[N+](=O)[O-])c1ccc([N+](=O)[O-])cc1	none
CC(C)(C)c1ccc(OCCCC(=O)Nc2nnc(C3CC3)s2)cc1	none (no result: SENP8 block-2, SENP6 block, AHR activator, SENP7 inh)
CCC(COC)Oc1cc(NCc2ccccc2)c2ncn(C(C)C)c2c1 (stereo unspecified)	SENP8 block-2 76.8, SENP6 block 83.7, SENP7 inh 73.1 | SENP8 conf inactive | SENP6 confirm 71.1 | SENP7 conf inactive | Casp3 SENP sel inactive | Luc interf inactive
Cc1c(C(=O)OCC(=O)Nc2ccc3c(c2)OCO3)cccc1[N+](=O)[O-]	none
CCCOc1cccc(-c2cc(C(=O)N/N=C/c3cccnc3)c3ccccc3n2)c1	none (no result: AHR activator)
CCOC(=O)c1c(NC(=O)c2ccco2)n(C2CCCCC2)c2nc3ccccc3nc12	SENP8 block-2 51, SENP6 block 73 | SENP8 conf inactive | SENP6 confirm inactive | SENP7 conf inactive | Casp3 SENP sel inactive | Luc interf inactive
COc1cccc(Nc2nc(-c3ccc4c(c3)OCCO4)cs2)c1	SENP6 block 55.0, AHR activator 71.7 | SENP8 conf inactive | SENP6 confirm inactive | SENP7 conf 68.6 | Casp3 SENP sel inactive | Luc interf inactive
CCCN(C)C[C@@H]1OCc2cnnn2CCCC(=O)N([C@H](C)CO)C[C@H]1C	none (no result: SENP8 block-2, SENP6 block, AHR activator, SENP7 inh)
COc1ccc(C(=O)Nc2nc3c(s2)CCCC3)cc1S(=O)(=O)N1CCCc2ccccc21	none
O=C(COc1ccc(Br)cc1CNC1CCCC1)Nc1ccccc1	none
O=C(COC(=O)CCC(=O)c1ccc(F)cc1)Nc1cccc(S(=O)(=O)N2CCCC2)c1	SENP6 block 88 | SENP8 conf inactive | SENP6 confirm inactive | SENP7 conf inactive | Casp3 SENP sel inactive | Luc interf inactive
CN(C)c1ccc(/C=N/NC(=O)C(=O)N2CCCCCC2)cc1	SENP8 block-2 85.9 | SENP8 conf inactive | SENP6 confirm inactive | SENP7 conf inactive | Casp3 SENP sel inactive | Luc interf inactive
c1ccc(-c2ccc(-c3nc(-c4ccccn4)no3)cc2)cc1	SENP8 block-2 97, SENP6 block 98, SENP7 inh 98 | SENP8 conf inactive | SENP6 confirm 74 | SENP7 conf 81 | Casp3 SENP sel 97 | Luc interf inactive

Screening results deposited in PubChem BioAssay by several laboratories.
